Experimental data: ChEMBL document CHEMBL3988442, “University of Dundee, Small-Polar-MMV Screening Library” (2021)
For some of these results: Results with a measured potency or affinity are listed apart.

Columns and labels:
Set-up in all cases: scale not given: direction of the effect not stated beside the values
[1] = target: Protein translocase subunit SecA (Escherichia coli (strain K12)) (UniProt P10408); experiment: Assay to Identify E. coli SecA ATPase Inhibitors; format: functional; settings: 30 µM
Sequence of Protein translocase subunit SecA (Escherichia coli (strain K12)) (P10408 whole entry): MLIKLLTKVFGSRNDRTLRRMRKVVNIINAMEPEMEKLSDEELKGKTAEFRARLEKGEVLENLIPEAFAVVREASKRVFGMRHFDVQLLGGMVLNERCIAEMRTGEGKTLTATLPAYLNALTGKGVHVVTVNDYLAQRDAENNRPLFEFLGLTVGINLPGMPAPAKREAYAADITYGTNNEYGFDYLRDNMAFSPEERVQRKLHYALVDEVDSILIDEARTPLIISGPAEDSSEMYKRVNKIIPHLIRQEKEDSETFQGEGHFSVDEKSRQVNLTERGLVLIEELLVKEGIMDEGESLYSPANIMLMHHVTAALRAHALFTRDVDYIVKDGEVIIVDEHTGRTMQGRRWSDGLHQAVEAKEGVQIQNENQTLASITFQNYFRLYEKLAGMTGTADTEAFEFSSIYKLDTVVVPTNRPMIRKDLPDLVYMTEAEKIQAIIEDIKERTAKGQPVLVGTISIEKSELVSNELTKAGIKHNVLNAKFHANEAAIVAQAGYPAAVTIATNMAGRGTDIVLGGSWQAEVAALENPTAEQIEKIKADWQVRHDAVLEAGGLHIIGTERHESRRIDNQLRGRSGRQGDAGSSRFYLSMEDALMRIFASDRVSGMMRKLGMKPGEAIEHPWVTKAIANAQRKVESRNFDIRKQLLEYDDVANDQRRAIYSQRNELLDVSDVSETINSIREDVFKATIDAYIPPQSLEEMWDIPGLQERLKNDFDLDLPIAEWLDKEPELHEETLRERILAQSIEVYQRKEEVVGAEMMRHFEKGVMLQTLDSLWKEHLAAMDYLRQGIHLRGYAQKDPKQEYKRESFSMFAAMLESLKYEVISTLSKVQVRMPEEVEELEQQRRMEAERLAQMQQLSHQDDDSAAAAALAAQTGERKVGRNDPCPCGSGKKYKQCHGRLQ

[2] = target: T1, Ubiquitin-activating enzyme e1, putative (Leishmania donovani (strain BPK282A1)) (UniProt E9BSI1); experiment: Leishmania donovani Ubiquitin Activating Enzyme (LdE1); format: functional; settings: 30 µM
T1 sequence (whole entry): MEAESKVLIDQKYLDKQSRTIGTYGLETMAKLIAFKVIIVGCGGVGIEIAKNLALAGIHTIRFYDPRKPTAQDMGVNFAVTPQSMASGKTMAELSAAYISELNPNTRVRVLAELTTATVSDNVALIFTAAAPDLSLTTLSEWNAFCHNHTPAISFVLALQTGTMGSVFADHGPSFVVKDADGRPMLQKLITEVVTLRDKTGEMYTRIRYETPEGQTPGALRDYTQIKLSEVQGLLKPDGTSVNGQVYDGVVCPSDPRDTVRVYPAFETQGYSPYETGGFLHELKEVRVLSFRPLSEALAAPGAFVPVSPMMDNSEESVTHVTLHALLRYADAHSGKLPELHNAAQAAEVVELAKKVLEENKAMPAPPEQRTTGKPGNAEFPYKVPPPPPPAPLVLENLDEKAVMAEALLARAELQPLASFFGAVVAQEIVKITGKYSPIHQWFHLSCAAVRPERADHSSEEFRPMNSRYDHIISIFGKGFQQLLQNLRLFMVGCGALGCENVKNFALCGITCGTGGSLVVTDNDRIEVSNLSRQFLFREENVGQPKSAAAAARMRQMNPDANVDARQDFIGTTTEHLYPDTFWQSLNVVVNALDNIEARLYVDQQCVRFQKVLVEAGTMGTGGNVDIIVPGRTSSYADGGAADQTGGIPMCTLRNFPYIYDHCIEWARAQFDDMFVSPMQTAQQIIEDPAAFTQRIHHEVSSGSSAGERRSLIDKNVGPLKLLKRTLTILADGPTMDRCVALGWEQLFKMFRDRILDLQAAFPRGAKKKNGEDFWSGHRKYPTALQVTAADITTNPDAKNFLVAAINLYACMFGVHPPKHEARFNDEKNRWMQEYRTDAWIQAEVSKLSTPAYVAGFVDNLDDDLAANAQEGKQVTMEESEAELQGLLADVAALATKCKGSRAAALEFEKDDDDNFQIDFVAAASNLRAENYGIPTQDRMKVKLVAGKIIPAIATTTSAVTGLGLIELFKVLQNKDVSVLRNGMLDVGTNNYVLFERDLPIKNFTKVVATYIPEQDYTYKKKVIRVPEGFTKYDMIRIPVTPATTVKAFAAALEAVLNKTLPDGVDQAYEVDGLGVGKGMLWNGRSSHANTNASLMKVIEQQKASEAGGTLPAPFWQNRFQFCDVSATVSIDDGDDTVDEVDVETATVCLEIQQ

[3] = target: AMP-activated protein kinase, AMPK (Homo sapiens) (UniProt P54646+O43741+P54619+Q9UGJ0+Q9Y478+Q13131+Q9UGI9); experiment: AMP-dependent Kinase enzyme assay. An in vitro enzyme assay that detects ADP turnover that is directly proportional to AMPK activity. This uses naive AMPK that is activated during the assay with MK-8722; format: functional; settings: 30 µM
[4] = target: Sialic acid-binding Ig-like lectin 9 (Homo sapiens) (UniProt Q9Y336); experiment: Hs-Siglec9 ALPHAscreen SOP 20170721; settings: 10 µM
Sequence of Sialic acid-binding Ig-like lectin 9 (Homo sapiens) (Q9Y336 whole entry): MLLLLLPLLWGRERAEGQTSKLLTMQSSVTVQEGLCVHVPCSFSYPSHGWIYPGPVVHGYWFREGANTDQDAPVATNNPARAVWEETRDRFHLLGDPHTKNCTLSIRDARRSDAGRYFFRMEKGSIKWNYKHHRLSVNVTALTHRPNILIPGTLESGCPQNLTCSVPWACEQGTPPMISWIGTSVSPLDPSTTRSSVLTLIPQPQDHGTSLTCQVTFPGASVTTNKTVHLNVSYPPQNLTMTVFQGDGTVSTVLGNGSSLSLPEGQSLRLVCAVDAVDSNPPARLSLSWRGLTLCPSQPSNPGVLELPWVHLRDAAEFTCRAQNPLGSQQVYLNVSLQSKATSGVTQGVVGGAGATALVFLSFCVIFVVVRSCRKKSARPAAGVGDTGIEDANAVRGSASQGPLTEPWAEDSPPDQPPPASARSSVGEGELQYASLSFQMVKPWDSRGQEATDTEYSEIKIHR

[5] = tested on: Trypanosoma cruzi; experiment: Trypanosoma cruzi phosphomannomutase and mannose-1-phosphate guanylyltransferase assay; format: functional; settings: 10 µM
[6] = target: T2, Arginase-2, mitochondrial (Homo sapiens) (UniProt P78540); experiment: in vitro enzyme assay to detect the production of urea directly proportional to the activity of Arginase II; format: functional; settings: 33.3 µM; further: in the data most compounds retested in dose-response had high values
T2 sequence (whole entry): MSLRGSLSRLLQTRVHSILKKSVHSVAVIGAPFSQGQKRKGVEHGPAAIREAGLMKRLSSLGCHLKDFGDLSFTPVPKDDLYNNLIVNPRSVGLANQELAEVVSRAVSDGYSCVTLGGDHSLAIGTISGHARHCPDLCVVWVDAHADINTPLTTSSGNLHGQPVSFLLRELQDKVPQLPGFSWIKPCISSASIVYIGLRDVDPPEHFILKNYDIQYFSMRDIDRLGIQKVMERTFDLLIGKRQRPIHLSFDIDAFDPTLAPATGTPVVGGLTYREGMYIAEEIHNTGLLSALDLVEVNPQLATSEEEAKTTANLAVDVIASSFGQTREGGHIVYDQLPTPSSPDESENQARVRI

[7] = target: T3, Proteasome subunit beta (Trypanosoma cruzi) (UniProt O96673); experiment: Trypanosoma cruzi proteasome chymotrypsin-like activity (TcProtChymo) assay.; further: in the data most compounds retested in dose-response had high values; format: functional; settings: 9.37 µM
T3 sequence (whole entry): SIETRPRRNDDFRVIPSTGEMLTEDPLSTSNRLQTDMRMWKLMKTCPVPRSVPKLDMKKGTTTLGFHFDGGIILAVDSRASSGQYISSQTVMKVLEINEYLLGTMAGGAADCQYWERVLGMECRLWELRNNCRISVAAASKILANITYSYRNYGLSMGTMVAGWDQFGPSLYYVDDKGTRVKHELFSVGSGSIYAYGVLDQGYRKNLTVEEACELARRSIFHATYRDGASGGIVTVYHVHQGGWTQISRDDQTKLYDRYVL

[8] = organism: Homo sapiens; experiment: To identify inhibition of the IFN signalling (Jak-Stat) pathway via expression of an eGFP reporter gene under the control of an IFN-stimulated response element (ISRE) containing MxA promoter.; format: functional; settings: 30 µM
[9] = target: T4, Tyrosyl-tRNA synthetase, putative (Trypanosoma cruzi (strain CL Brener)) (UniProt Q4DSP6); experiment: Trypanosoma cruzi tyrosyl tRNA synthetase (TcYRS) _High Tyrosine SOP; format: functional; settings: 30 µM; further: in the data most compounds retested in dose-response had high values
T4 sequence (whole entry): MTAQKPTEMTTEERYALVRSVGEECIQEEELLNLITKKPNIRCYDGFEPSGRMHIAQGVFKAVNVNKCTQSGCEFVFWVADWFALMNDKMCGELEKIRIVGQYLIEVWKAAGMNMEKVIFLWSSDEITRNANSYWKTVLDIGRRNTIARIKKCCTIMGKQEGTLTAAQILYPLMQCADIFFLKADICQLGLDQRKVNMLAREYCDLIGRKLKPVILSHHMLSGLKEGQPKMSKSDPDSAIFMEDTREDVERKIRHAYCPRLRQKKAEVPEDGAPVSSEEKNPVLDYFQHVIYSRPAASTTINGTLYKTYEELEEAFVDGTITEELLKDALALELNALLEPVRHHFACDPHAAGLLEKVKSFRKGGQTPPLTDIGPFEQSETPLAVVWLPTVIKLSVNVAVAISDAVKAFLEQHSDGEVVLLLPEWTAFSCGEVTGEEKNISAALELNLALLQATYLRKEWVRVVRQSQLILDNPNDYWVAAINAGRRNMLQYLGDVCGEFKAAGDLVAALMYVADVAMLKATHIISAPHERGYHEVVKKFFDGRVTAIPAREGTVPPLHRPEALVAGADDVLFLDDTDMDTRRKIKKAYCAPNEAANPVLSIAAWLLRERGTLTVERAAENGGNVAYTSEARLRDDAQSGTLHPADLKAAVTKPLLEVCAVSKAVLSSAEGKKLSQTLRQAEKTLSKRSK

[10] = target: T4, Tyrosyl-tRNA synthetase, putative (Trypanosoma cruzi (strain CL Brener)); experiment: Trypanosoma cruzi tyrosyl tRNA synthetase (TcYRS) SOP; format: functional; settings: 30 µM
[11] = target: Chromo domain-containing protein 1 (Saccharomyces cerevisiae (strain ATCC 204508 / S288c) (Baker's yeast)) (UniProt P32657); experiment: ScCHD-1 Enzyme Inhibition Assay; format: functional; settings: 30 µM; further: in the data most compounds retested in dose-response had high values
Sequence of Chromo domain-containing protein 1 (Saccharomyces cerevisiae (strain ATCC 204508 / S288c) (Baker's yeast)) (P32657 whole entry, the tested form may be a part): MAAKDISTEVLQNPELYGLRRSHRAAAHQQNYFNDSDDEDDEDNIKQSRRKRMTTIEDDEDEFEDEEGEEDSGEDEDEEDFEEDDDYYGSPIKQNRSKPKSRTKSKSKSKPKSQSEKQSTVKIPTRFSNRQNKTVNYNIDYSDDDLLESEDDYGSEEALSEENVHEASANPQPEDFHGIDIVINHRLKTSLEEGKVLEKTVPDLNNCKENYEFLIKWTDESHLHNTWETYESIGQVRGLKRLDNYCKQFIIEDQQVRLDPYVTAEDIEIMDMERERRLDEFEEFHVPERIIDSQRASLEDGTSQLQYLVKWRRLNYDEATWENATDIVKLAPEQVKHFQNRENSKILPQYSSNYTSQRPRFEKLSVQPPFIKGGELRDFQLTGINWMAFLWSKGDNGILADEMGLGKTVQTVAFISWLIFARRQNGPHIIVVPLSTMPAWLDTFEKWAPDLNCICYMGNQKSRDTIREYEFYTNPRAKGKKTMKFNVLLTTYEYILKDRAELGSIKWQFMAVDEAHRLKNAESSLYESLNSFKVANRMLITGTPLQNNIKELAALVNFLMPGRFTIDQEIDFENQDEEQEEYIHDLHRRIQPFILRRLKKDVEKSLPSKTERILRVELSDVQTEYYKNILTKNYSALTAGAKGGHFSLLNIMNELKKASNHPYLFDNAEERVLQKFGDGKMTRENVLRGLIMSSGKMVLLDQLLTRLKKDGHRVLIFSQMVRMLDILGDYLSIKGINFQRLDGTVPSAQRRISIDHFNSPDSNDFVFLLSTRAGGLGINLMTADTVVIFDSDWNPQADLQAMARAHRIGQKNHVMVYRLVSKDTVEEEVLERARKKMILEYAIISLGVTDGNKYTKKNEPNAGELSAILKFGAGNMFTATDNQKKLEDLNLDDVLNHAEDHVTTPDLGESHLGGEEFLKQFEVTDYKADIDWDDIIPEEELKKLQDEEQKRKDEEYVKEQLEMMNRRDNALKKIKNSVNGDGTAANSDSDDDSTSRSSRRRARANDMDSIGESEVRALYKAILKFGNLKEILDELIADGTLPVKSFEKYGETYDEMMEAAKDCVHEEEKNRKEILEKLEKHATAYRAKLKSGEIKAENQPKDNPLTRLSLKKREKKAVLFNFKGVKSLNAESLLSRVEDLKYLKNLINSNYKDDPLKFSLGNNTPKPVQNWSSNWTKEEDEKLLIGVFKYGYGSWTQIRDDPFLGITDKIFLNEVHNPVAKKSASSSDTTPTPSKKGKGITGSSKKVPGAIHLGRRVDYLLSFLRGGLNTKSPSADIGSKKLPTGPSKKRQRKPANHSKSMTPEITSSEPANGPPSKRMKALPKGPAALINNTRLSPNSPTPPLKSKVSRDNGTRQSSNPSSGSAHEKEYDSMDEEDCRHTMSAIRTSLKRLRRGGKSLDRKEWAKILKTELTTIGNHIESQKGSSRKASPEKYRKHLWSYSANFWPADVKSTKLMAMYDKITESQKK

Row | Structure (SMILES) | Percent Effect [1] [%] | Percent Effect [2] [%] | Percent Effect [3] [%] | Percent Effect [4] [%] | Percent Effect [5] [%] | Percent Effect [6] [%] | Percent Effect [7] [%] | Percent Effect [8] [%] | Percent Effect [9] [%] | Percent Effect [10] [%] | Percent Effect [11] [%]
1 | CC(C)c1nc(C2CCCN2Cc2ccccc2C#N)no1 (stereo not drawn) | -1.53 | -13 | -3.89 | 11.4 | 5.24 | 1.07 | -4.22 | 5.77 | 5.83 | 12.2 | 73.9
2 | Cn1ccc(C(=O)N2CCC(Cc3cnc4[nH]ccc4c3)CC2)n1 | -2.94 | 6.76 | 13 | 2.89 | -0.395 | 1.16 | 7.64 | 7.58 | 4.3 | 14.3 | -4.7
3 | CCn1cc(CN2CCCn3nc(CNC(=O)C4CCC4)cc3C2)cn1 | -2.37 | 10.4 | 0.185 | 10.6 | 4.42 | -6.9 | 18.5 | -4.18 | 6.45 | 13.6 | -3.28
4 | CCC(=O)N1CCN(C(=O)CCn2cccn2)CC1 | -1.61 | 24.3 | -7.17 | 0.998 | 6.96 | 0.554 | 8.62 | 5.89 | 6.93 | 25.6 | -6.76
5 | Cc1csc(N2CCN(Cc3cnc(C)s3)CC2C)n1 (stereo not drawn) | -4.06 | 5.48 | 3.55 | -0.927 | 2.94 | 1.36 | 11.2 | 52.1 | 5.38 | 17.5 | -2.04
6 | N#Cc1ccnc(N2CCN(C(=O)Cc3ccc4c(c3)CCO4)CC2)c1 | -5.74 | 21.1 | -3.75 | 4.19 | 5.83 | 0 | 13.4 | 1.61 | 2.45 | 19.5 | -11.9
7 | Cc1nn(C)c(Cl)c1CNCc1cccnc1N1CCN(C)CC1 | -3.92 | 13.2 | 2.58 | 7 | 2.24 | -5.92 | 17.4 | 4.03 | 3.19 | 18.2 | -6.12
8 | CCn1cc(CN2CCC(c3nnc(CN(C)C)n3CC)CC2)cn1 | 0.381 | 10.4 | 3.2 | 6.14 | -4.03 | -1.38 | 14 | 4.82 | 2.15 | 6.17 | 0.0159
